# From PubChem BioAssay
# The source made the active and inactive calls.
# What was measured:
# [1] = test system: PRMT1 (protein arginine N-methyltransferase 1); assay: PRMT1 binders on small-molecule microarrays, primary screen, biochemical, small-molecule microarray, 635 nm fluorescence (AID 1088); conditions: small-molecule microarray binding, higher = more signal;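 also: binding of Prmt1 protein to compounds spotted on small-molecule microarray slides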
# [2] = yeast growth modulation, basal conditions, primary screen, YJM789 clinical isolate, OD600, 24 h (AID 1089);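 also: growth of clinical yeast isolate S. cerevisiae YJM 789 seeded 1000 cells per well; test concentration not given here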; conditions: S. cerevisiae YJM789 growth, higher = more signal, called active from +8 up or from −8 down
# [3] = fission yeast growth modulation, primary screen, strain 972, OD600, 24 h, no modulator (AID 1090);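 also: basal condition with compound alone and no growth modifier present; test concentration not given here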; conditions: S. pombe 972 growth, higher = more signal, called active from +8 up or from −8 down
# [4] = S. cerevisiae growth modulation with rapamycin, primary screen, strain BY4716, OD600, 96 h (AID 1091); conditions: higher = more signal, called active from +8 up or from −8 down; also: test concentration not given here
# [5] = target: Torsin-1A-interacting protein 2 (Homo sapiens) (UniProt Q8NFQ8); assay: LULL1 binders on small-molecule microarray, primary screen, cell lysate, human LULL1 lysate, 635/667 nm fluorescence (AID 1092); conditions: hLULL1 lysate binding, 635 nm fluorescence, higher = more signal;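 also: probe is lysate of COS7 cells overexpressing human LULL1; score merges per-feature 667 nm fluorescence with signal-to-noise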
# Chain of Torsin-1A-interacting protein 2 (Homo sapiens) (Q8NFQ8 whole entry, looked up): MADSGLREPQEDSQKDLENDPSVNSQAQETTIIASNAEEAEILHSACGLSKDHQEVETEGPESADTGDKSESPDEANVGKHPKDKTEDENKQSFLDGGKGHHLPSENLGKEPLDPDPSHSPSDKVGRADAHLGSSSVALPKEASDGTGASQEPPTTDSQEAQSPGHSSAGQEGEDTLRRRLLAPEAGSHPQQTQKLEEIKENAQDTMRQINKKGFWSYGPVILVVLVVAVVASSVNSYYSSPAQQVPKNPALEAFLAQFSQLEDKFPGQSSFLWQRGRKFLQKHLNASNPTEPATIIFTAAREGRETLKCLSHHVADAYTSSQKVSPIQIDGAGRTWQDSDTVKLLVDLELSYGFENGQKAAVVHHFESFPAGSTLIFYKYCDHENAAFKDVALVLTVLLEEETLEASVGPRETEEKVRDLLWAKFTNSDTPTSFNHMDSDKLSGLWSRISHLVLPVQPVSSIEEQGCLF
# [6] = E. coli growth modulation, two-sided OD650, primary screen, E. coli filamentation project, strain DRC41, 24 h (AID 1093); conditions: OD650, 24 h, higher = more signal, called active from +8 up or from −8 down;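 also: MC1000 strain lacking acrAB efflux and sulA so SOS filamentation is blocked; test concentration not given here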
# [7] = small-molecule microarray binders of probe aLefty2, primary screen, biochemical, biotinylated probe, 635/667 nm fluorescence (AID 1094); conditions: higher = more signal;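 also: score merges spot fluorescence near 667 nm with spot signal-to-noise ratio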
# [8] = test system: Noggin (protein binding on small-molecule microarray); assay: Noggin binders on small-molecule microarray, primary screen, biochemical, 635/667 nm fluorescence (AID 1095); conditions: 635 nm fluorescence, higher = more signal;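 also: score merges 667 nm feature fluorescence with signal to noise over triplicate slides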
# [9] = target: Neurogenic locus notch homolog protein 3 (Homo sapiens) (UniProt Q9UM47); assay: NOTCH3 binders on small-molecule microarray, primary screen, biochemical, 635/667 nm fluorescence (AID 1096); conditions: NOTCH3 binding, 635 nm fluorescence, higher = more signal
# Chain of Neurogenic locus notch homolog protein 3 (Homo sapiens) (Q9UM47 whole entry, looked up): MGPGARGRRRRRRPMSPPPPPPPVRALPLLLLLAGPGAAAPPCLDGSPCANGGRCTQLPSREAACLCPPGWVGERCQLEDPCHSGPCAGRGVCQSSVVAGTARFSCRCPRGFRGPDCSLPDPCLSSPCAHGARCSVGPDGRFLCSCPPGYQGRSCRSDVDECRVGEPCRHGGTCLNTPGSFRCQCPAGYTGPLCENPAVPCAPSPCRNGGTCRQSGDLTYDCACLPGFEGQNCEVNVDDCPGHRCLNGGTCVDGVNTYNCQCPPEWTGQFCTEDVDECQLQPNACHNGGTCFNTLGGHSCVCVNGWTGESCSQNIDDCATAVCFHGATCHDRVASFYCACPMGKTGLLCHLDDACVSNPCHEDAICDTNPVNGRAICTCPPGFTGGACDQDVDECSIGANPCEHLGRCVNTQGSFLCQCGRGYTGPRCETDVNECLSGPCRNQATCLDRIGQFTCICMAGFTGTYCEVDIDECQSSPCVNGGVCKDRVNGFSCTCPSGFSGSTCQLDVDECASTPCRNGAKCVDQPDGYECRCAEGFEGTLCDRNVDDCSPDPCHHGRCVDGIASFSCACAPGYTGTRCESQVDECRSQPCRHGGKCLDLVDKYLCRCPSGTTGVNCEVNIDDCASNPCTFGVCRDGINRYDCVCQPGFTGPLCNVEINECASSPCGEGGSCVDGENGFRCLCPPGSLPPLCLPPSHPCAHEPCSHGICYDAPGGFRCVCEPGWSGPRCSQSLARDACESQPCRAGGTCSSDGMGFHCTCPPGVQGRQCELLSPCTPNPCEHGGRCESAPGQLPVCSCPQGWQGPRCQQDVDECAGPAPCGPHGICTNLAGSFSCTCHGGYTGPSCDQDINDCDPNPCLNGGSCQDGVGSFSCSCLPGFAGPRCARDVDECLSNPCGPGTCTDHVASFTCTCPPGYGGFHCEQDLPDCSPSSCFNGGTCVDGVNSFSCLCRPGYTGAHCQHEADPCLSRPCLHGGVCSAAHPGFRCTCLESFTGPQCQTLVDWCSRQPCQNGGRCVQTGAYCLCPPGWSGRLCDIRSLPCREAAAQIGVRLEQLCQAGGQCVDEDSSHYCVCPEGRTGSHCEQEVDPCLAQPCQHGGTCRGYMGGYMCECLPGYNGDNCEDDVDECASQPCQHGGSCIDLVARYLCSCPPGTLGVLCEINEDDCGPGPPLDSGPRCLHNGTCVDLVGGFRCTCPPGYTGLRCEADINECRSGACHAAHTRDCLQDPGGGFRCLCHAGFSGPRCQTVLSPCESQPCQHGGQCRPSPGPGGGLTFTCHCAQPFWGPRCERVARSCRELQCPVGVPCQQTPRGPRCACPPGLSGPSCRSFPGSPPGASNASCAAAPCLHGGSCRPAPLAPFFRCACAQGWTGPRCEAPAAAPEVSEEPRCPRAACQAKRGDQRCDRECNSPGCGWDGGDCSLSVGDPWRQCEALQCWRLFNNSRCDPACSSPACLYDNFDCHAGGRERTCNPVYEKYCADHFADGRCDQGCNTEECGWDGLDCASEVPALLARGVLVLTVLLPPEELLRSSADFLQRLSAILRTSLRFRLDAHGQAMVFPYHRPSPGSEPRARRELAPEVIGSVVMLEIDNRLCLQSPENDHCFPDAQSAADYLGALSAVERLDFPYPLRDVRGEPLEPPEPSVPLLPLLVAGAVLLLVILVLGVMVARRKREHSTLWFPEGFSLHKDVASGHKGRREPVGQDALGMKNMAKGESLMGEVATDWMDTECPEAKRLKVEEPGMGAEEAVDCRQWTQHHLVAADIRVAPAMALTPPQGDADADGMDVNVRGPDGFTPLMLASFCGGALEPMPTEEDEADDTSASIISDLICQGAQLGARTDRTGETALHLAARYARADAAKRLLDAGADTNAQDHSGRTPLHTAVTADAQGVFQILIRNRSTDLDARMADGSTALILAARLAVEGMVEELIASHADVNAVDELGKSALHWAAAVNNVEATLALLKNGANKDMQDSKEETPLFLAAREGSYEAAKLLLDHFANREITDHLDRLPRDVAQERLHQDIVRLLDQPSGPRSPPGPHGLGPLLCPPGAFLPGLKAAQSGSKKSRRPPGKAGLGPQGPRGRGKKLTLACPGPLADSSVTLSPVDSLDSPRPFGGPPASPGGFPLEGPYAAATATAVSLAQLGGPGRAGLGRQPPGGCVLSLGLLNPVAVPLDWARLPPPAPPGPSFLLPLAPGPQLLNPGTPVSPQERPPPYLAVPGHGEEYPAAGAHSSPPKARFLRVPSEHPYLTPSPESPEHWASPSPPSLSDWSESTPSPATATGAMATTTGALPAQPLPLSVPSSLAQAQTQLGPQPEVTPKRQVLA
# [10] = small-molecule microarray binders of probe aEGFR, primary screen, biochemical, biotinylated probe, 635/667 nm fluorescence (AID 1097); conditions: higher = more signal;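 also: probe is a biotinylated anti-EGFR antibody binding compounds printed on slides; score combines fluorescence near 667 nm and signal to noise of each spot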
# [11] = test system: Plasmodium falciparum Sir2 (PF13_0152, Sir2A); assay: pfSir2 binders on small-molecule microarrays, primary screen, biochemical, small-molecule microarray, 635 nm fluorescence (AID 1098); conditions: small-molecule microarray binding, fluorescence 635 nm; higher = more signal;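 also: score merges spot fluorescence intensity with its signal-to-noise ratio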
# [12] = small-molecule microarray binders of probe aDKK1, primary screen, biochemical, biotinylated probe, 635/667 nm fluorescence (AID 1099); conditions: higher = more signal;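 also: score merges 667nm spot fluorescence with signal to noise across triplicate slides; reference of the scale not given here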
# [13] = small-molecule microarray binders of probe aCHRDL2, primary screen, biochemical, biotinylated probe, 635/667 nm fluorescence (AID 1100); conditions: higher = more signal
# [14] = splicing luciferase reporter signal modulators, primary screen, spliceosome inhibition project, cell-based, HEK293, splice +/- reporter (AID 1101); conditions: luminescence, 24 h, higher = more signal, called active from +8 up or from −8 down;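 also: HEK293 cells carrying a splicing-competent luciferase reporter gene; test concentration not given here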
# [15] = target: Fibroblast growth factor 10 (Homo sapiens) (UniProt O15520); assay: FGF10 binders on small-molecule microarrays, primary screen, biochemical, small-molecule microarray, 635 nm fluorescence (AID 1102); conditions: FGF10 binding, fluorescence 635 nm, higher = more signal
# Chain of Fibroblast growth factor 10 (Homo sapiens) (O15520 whole entry, looked up): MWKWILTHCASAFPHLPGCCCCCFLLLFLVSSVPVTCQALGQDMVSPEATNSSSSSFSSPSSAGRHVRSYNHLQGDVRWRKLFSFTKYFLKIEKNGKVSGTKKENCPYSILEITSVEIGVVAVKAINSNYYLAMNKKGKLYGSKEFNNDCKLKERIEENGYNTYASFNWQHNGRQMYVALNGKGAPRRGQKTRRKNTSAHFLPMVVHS
# [16] = test system: glycogen synthase kinase-3 (GSK3A per assay name; protocol says GSK3B); assay: GSK3 binders on small-molecule microarrays, primary screen, biochemical, small-molecule microarray, 635 nm fluorescence, GSK3A (AID 1103); conditions: small-molecule microarray binding, fluorescence 635 nm; higher = more signal; also: the record names both GSK3A and GSK3B
# [17] = target: Epidermal growth factor receptor (Homo sapiens) (UniProt P00533); assay: EGFR binders on small-molecule microarrays, primary screen, biochemical, small-molecule microarray, 635 nm fluorescence (AID 1104); conditions: EGFR binding, higher = more signal;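 also: score merges 667 nm emission intensity with spot signal to noise over triplicate slides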
# Chain of Epidermal growth factor receptor (Homo sapiens) (P00533 whole entry, looked up): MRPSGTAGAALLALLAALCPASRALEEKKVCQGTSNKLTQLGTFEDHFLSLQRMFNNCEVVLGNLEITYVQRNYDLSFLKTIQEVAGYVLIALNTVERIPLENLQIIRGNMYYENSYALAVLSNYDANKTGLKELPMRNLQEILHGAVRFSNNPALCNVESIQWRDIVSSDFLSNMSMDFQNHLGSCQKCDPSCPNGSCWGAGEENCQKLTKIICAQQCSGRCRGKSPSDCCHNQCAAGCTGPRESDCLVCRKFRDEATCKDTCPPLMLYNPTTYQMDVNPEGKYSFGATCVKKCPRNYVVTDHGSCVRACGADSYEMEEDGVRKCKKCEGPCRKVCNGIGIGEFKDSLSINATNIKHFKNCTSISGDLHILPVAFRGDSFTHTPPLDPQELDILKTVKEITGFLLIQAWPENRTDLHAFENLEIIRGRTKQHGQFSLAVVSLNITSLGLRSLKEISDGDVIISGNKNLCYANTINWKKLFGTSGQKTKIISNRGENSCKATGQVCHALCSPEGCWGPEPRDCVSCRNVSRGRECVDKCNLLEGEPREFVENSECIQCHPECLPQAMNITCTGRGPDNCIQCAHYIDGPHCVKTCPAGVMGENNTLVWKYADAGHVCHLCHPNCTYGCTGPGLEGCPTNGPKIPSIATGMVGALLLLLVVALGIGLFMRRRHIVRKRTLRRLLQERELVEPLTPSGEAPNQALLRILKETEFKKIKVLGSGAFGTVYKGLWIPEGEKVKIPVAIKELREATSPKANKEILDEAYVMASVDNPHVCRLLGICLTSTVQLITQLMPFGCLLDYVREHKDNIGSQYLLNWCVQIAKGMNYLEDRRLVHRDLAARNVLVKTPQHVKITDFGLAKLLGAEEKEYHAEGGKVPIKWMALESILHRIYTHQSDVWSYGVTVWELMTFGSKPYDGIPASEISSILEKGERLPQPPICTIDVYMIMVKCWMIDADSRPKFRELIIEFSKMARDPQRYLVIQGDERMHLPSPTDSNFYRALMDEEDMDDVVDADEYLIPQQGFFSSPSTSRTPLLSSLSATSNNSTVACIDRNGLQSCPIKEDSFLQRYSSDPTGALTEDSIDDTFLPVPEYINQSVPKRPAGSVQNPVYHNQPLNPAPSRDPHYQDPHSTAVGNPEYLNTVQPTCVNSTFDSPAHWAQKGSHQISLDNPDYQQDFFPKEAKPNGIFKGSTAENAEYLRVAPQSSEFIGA
# [18] = target: Follistatin-related protein 3 (Homo sapiens) (UniProt O95633); assay: FSTL3 binders on small-molecule microarrays, primary screen, biochemical, small-molecule microarray, 635 nm fluorescence (AID 1105); conditions: FSTL3 binding, higher = more signal;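 also: score merges emission near 667 nm and signal to noise per printed spot across three slides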
# Chain of Follistatin-related protein 3 (Homo sapiens) (O95633 whole entry, looked up): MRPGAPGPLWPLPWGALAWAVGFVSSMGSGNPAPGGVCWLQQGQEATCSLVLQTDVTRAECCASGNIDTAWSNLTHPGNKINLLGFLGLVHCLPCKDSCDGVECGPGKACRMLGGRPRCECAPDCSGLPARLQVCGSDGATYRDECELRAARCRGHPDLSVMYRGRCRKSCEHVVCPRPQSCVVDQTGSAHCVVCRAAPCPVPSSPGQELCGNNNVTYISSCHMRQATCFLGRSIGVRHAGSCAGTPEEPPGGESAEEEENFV
# [19] = target: Dickkopf-related protein 1 (Homo sapiens) (UniProt O94907); assay: DKK1 binders on small-molecule microarrays, primary screen, biochemical, small-molecule microarray, 635 nm fluorescence scan (AID 1106); conditions: DKK1 binding, higher = more signal;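 also: score merges emission near 667 nm with signal to noise over three replicate slides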
# Chain of Dickkopf-related protein 1 (Homo sapiens) (O94907 whole entry, looked up): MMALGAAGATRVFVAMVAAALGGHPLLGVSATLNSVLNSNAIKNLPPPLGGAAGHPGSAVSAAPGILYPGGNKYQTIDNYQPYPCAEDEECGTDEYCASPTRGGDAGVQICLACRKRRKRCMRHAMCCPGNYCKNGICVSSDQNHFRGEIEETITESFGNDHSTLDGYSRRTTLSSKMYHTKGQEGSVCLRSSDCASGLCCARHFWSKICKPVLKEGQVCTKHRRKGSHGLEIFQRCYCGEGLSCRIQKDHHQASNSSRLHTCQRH
# [20] = test system: Inhibin beta A chain (activin A); assay: INHBA (activin A) binders on microarrays, primary screen, biochemical, small-molecule microarray, 635 nm fluorescence scan (AID 1107); conditions: small-molecule microarray binding, higher = more signal;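 also: mouse activin A protein probed at 4.33 µg/mL on printed slides; score merges bound-protein fluorescence near 667 nm with spot signal-to-noise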
SMILES,composite z-score [1],z-score [2],z-score [3],z-score [4],composite z-score [5],z-score [6],composite z-score [7],composite z-score [8],composite z-score [9],composite z-score [10],composite z-score [11],composite z-score [12],composite z-score [13],z-score [14],composite z-score [15],composite z-score [16],composite z-score [17],composite z-score [18],composite z-score [19],composite z-score [20]
CC(C)CCC[C@@H](C)[C@H]1CC[C@@]2(C)C3=C(CC[C@]12C)[C@@]1(C)CC[C@H](OC(=O)c2ccc(C(F)(F)F)nc2)C(C)(C)C1CC3 (stereo not given in full),-0.431,-1.64 (inactive),-0.769 (inactive),-0.455 (inactive),0.282,3.05 (inactive),-0.233,0.52,0.483,-0.1,0.22,-0.514,-0.491,-0.895 (inactive),0.595,0.714,0.471,0.627,0.418,-0.0544
O=C1C2C=CC(C(O)C=Cc3ccc([N+](=O)[O-])cc3)N(Nc3ccccc3F)C2C(=O)N1c1ccccc1 (stereo not given),1.57,0.612 (inactive),2.1 (inactive),1.47 (inactive),3.1,-1.04 (inactive),0.0511,0.0689,0.994,0.293,0.808,0.468,0.831,0.755 (inactive),1.13,1.28,0.464,1.13,0.0328,1.08
COc1ccc(C#Cc2ccc3c(c2)[C@]2(C(=O)N3)[C@H](c3ccc(O)cc3)N3[C@H](c4ccccc4)[C@H](c4ccccc4)OC(=O)[C@H]3[C@@H]2C(=O)N2CCc3cc(OC)c(OC)cc3C2)cc1,1.54,1.74 (inactive),0.921 (inactive),1.93 (inactive),3.04,-0.0389 (inactive),-0.189,1.68,1.07,-0.0381,1.46,-0.157,-0.208,1.34 (inactive),0.768,1.26,0.469,0.853,0.31,0.155
CS(=O)(=O)CCOC(=O)C1=CC(CCCO)=CC(c2ccc(CN3CCCC3)cc2)N(Cc2cccc(OC(F)(F)F)c2)C=C1C(=O)OCCS(C)(=O)=O (stereo not given),1.57,0.441 (inactive),-12.9 (active),-0.805 (inactive),2.62,-1.05 (inactive),0.336,0.738,1.13,0.172,1.02,0.275,0.367,0.0999 (inactive),1.19,0.997,0.582,0.945,0.468,1.32
CCCC(=O)N(CCc1c[nH]c2ccccc12)[C@@H]1CC(C(=O)NCCO)=C[C@H](Oc2c(I)cc(CO)cc2OC)[C@H]1O,0.234,0.5 (inactive),-0.713 (inactive),-0.241 (inactive),1.42,1.55 (inactive),-0.157,0.259,-0.0693,-0.0708,-0.575,-0.334,-0.516,-0.125 (inactive),-0.0122,-0.431,0.164,0.0027,0.404,0.181
COc1cc(OC)c(C(O)C2C=CC3C(=O)NC(=O)C3N2Nc2ccccn2)cc1Br (stereo not given),1.49,-0.0137 (inactive),-0.289 (inactive),0.204 (inactive),0.645,-0.564 (inactive),0.0917,0.458,0.716,0.131,0.968,0.615,0.483,0.893 (inactive),0.689,0.398,0.807,0.835,0.815,0.811
C#CCN(C/C=C/c1ccccc1)[C@H](CO)c1ccccc1,-0.019,-3.99 (inactive),-21.4 (active),-1.64 (inactive),0.0638,0.408 (inactive),-0.319,1.12,0.39,-0.215,-0.222,-0.583,-0.506,0.985 (inactive),0.0797,0.0831,-0.0239,0.598,0.358,-0.283
COC(=O)[C@@]1(Cc2ccc(OC)cc2)[C@H]2c3cc(C(=O)N(C)C)n(Cc4ccc(C(F)(F)F)nc4)c3C[C@H]2CN1C(=O)c1ccccc1,-1.54,0.643 (inactive),1.7 (inactive),0.473 (inactive),2.17,0.379 (inactive),0.498,0.243,-0.055,0.338,0.707,1.15,0.784,-1.59 (inactive),0.081,-0.178,0.189,-0.015,-0.557,0.663
CC(C)(C)OC(=O)CC[C@]1(C(N)=O)N=C(c2ccc(OCCCO)cc2)O[C@H]1c1ccccc1,0.735,0.519 (inactive),0.256 (inactive),0.793 (inactive),3.74,0.152 (inactive),0.423,0.115,0.89,0.372,0.883,1.32,1.35,0.138 (inactive),1.36,0.555,-0.589,-0.188,-1.16,0.976
Cc1ccc(S[C@]2(C(=O)O)CC(=O)N(C(C)C)[C@@H]2c2ccc(CO)cc2)cc1,1.21,-1.54 (inactive),-0.916 (inactive),-0.963 (inactive),-0.634,1.66 (inactive),-0.0719,0.306,-0.229,-0.134,0.161,-0.11,0.34,-0.448 (inactive),0.224,-0.207,-0.468,0.147,0.0142,0.754
